{
  "source": "PubChem BioAssay (NCATS)",
  "note": "Values without a mark were called inactive. No rule for the calls is given here. Potency is read from the fitted curve at half-maximal effect.",
  "data": [
    {"test_system": "HIV-1 nucleocapsid protein NCp7 (binding to TG oligonucleotide)", "assay": "HIV Nucleocapsid (AID 346);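 also: potency is for inhibitors that block NC binding and lower polarization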", "conditions": "HIV-1 NC / fluorescein-TGTGTGTG probe, fluorescence polarization", "method_in_brief": "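Inhibition of nucleocapsid binding to single-stranded 5'-TGTGTGTG probe (10 nM) was measured by fluorescence polarization after 1 hr at room temperature with 100 nM protein under high-salt, zinc-containing, reducing conditions.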", "units": {"Potency": "µM"}, "values": [
      {"smiles": "N#CCCn1c(=O)c(-c2cccs2)nc2cnc(Oc3cccc(Cl)c3)nc21", "Potency": "> 4"},
      {"smiles": "COc1ccc(-n2c(=O)c(-c3cccs3)nc3cnc(Oc4ccccc4)nc32)cc1", "Potency": "> 4"},
      {"smiles": "COc1cccc(-c2nc(N(C)C)c3ccccc3n2)c1", "Potency": "> 20"},
      {"smiles": "CN1CCN(c2ncc3nc(-c4ccc(Cl)cc4)c(=O)n(Cc4cccs4)c3n2)CC1", "Potency": "> 20"},
      {"smiles": "Clc1ccccc1-c1nc(NC2CCNCC2)c2ccccc2n1", "Potency": "> 20"},
      {"smiles": "c1cncc(CNc2ncnc3ccc(-c4cccnc4)cc23)c1", "Potency": "> 20"},
      {"smiles": "COC(=O)N1CCC2(CCN(Cc3ccccc3)CC2)CC1", "Potency": "> 20"},
      {"smiles": "O=C(c1ccncc1)N1CCC2(CCN(Cc3cc(C(F)(F)F)cc(C(F)(F)F)c3)CC2)CC1", "Potency": "> 20"},
      {"smiles": "CN(C)c1nc(-c2ccccc2C(F)(F)F)nc2ccccc12", "Potency": "> 20"},
      {"smiles": "Cc1nc2cnc(Oc3ccccc3)nc2n(CCc2ccccc2)c1=O", "Potency": "> 20"},
      {"smiles": "COc1ncc2nc(-c3cc(F)cc(F)c3)c(=O)n(Cc3cccs3)c2n1", "Potency": "> 20"},
      {"smiles": "COc1ccccc1CNc1nc(-c2ccccc2OC)nc2ccccc12", "Potency": "> 20"},
      {"smiles": "COc1ccc(C(=O)N2CCC3(CCCN(C(=O)NC(C)C)C3)CC2)cc1", "Potency": "> 20"},
      {"smiles": "COc1ccc(CNc2ccnc(-c3cccc(NS(C)(=O)=O)c3)n2)c(OC)c1", "Potency": "> 20"},
      {"smiles": "N#Cc1ccc(CN2CCCC3(CCN(C(=O)c4ccncc4)CC3)C2)cc1", "Potency": "> 20"},
      {"smiles": "FC(F)(F)c1ccccc1-c1cc(NCCN2CCOCC2)ncn1", "Potency": "> 20"},
      {"smiles": "COC(=O)N1CCC2(CCCN(Cc3ccc(C#N)cc3)C2)CC1", "Potency": "> 20"},
      {"smiles": "CCNc1ncc2nc(CCc3ccccc3)c(=O)n(C)c2n1", "Potency": "> 20"},
      {"smiles": "O=C(c1cccc(F)c1)N1CCC2(CC1)CCN(c1ccccc1)CC2", "Potency": "> 20"},
      {"smiles": "Cc1nc2cnc(Nc3ccccc3)nc2n(Cc2cccs2)c1=O", "Potency": "> 20"},
      {"smiles": "CC(=O)N1CCC2(CC1)CN(Cc1ccc(C#N)cc1)C2", "Potency": "> 20"},
      {"smiles": "Cn1c(=O)c(-c2ccccc2)nc2cnc(OCc3ccccc3)nc21", "Potency": "> 20"},
      {"smiles": "CN(Cc1ccco1)c1ccnc(-c2ccccc2C(F)(F)F)n1", "Potency": "> 20"},
      {"smiles": "O=C(c1cccc(F)c1)N1CCC2(CCCN(C(c3ccccc3)c3ccccc3)C2)CC1", "Potency": "> 20"},
      {"smiles": "COc1ncc2nc(-c3cccs3)c(=O)n(-c3ccccc3)c2n1", "Potency": "> 4"},
      {"smiles": "CCNc1ncc2nc(-c3ccc(Cl)cc3)c(=O)n(Cc3cccc(OC)c3)c2n1", "Potency": 14.6},
      {"smiles": "Cn1c(=O)c(-c2ccc(F)cc2)nc2cnc(Nc3ccccc3)nc21", "Potency": "> 20"},
      {"smiles": "COC(=O)N1CCC2(CCCN(c3cccc(-c4ccccc4)c3)C2)CC1", "Potency": "> 20"},
      {"smiles": "CC(=O)N1CCC2(CCN(Cc3nccs3)CC2)CC1", "Potency": "> 20"},
      {"smiles": "CC(=O)N1CCC[C@@]2(CCN(c3ccccc3)C2)C1", "Potency": "> 20"},
      {"smiles": "COc1ccccc1-c1cc(NCc2cccc(C)c2)ncn1", "Potency": "> 20"},
      {"smiles": "Cc1ccccc1-c1nccc(NCc2cccnc2)n1", "Potency": "> 20"},
      {"smiles": "COc1cccc(-c2cncnc2NCCc2cnc[nH]2)c1", "Potency": "> 20"},
      {"smiles": "COc1ccc(CNc2ncncc2-c2ccccc2C(F)(F)F)c(OC)c1", "Potency": "> 20"},
      {"smiles": "Cn1c(=O)c(-c2cc(F)cc(F)c2)nc2cnc(Nc3ccccc3)nc21", "Potency": "> 20"},
      {"smiles": "COc1cccc(-c2ccc3ncnc(NCc4cccs4)c3c2)c1", "Potency": "> 20"},
      {"smiles": "c1ccc(-c2cccc(N3CCC4(CCNCC4)CC3)c2)cc1", "Potency": "> 20"},
      {"smiles": "COc1ccc(-n2c(=O)cnc3cnc(Oc4ccccc4)nc32)cc1", "Potency": "> 20"},
      {"smiles": "Cc1noc(C)c1-c1ccc2ncnc(N(C)C)c2c1", "Potency": "> 20"},
      {"smiles": "O=c1c(-c2ccc(F)cc2)nc2cnc(N3CCNCC3)nc2n1Cc1cccs1", "Potency": "> 20"}
    ]}
  ]
}
